Reference: the supplement of paper PMC6555819

Tests used:
Test in all cases: PBM binding z-score (relative to random genomic background probes); higher = stronger binding; sequences stand for … in GC…GCGATTGACAGCGTAGAATGAAGG
[1] = system: FXR:RXRa (NR concentration 270 nM, RXRa partner concentration 90 nM)
Outline: (§1)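 Custom Agilent 4×180K protein-binding microarrays carried double-stranded probes, each with a 34-nt variable region. These regions held direct-repeat seeds, single-nucleotide variants, half-site ablations and random human genomic background sequences. Ligand-free nuclear receptor dimers were incubated on the arrays for 1 h, antibodies against each partner (one per run) detected binding, and scanned fluorescence was regression-normalized. Binding z-scores take the random background probes as reference.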

[2] = system: LXRa:RXRa (NR concentration 270 nM, RXRa partner concentration 90 nM)
Outline: as §1

[3] = system: LXRa homodimer (NR concentration 270 nM)
Outline: as §1

[4] = system: LXRb:RXRa (NR concentration 270 nM, RXRa partner concentration 90 nM)
Outline: as §1

[5] = system: LXRb homodimer (NR concentration 270 nM)
Outline: as §1

[6] = system: PPARa:RXRa (NR concentration 270 nM, RXRa partner concentration 90 nM)
Outline: as §1

[7] = system: PPARg:RXRa (NR concentration 180 nM, RXRa partner concentration 90 nM)
Outline: as §1

[8] = system: PPARg:RXRa 270nM:90nM, anti-RXR (NR concentration 270 nM, RXRa partner concentration 90 nM)
Outline: as §1

[9] = system: PPARg:RXRa 30nM:10nM, anti-RXR (NR concentration 30 nM, RXRa partner concentration 10 nM)
Outline: as §1

[10] = system: PPARg:RXRa 90nM:30nM, anti-RXR (NR concentration 90 nM, RXRa partner concentration 30 nM)
Outline: as §1

[11] = system: PPARg:RXRa DBDmut IVT, anti-RXR (DBD mutation: RXRa K156A/R161A, NR concentration 270 nM, RXRa partner concentration 90 nM)
Outline: as §1

[12] = system: PPARg:RXRa IVT, anti-PPARg (NR concentration 270 nM, RXRa partner concentration 90 nM)
Outline: as §1

[13] = system: PPARg DBDmut:RXRa IVT, anti-PPARg (DBD mutation: PPARg1 K132A/R137A, NR concentration 270 nM, RXRa partner concentration 90 nM)
Outline: as §1

[14] = system: PPARg DBDmut IVT, anti-PPARg (DBD mutation: PPARg1 K132A/R137A, NR concentration 270 nM)
Outline: as §1

[15] = system: PPARg homodimer (NR concentration 180 nM)
Outline: as §1

[16] = system: PXR:RXRa (NR concentration 270 nM, RXRa partner concentration 90 nM)
Outline: as §1

[17] = system: PXR homodimer (NR concentration 270 nM)
Outline: as §1

[18] = system: RARa:RXR (NR concentration 270 nM, RXRa partner concentration 90 nM)
Outline: as §1

[19] = system: RARa homodimer (NR concentration 270 nM)
Outline: as §1

[20] = system: RARb:RXRa (NR concentration 270 nM, RXRa partner concentration 90 nM)
Outline: as §1

Sequence	PBM binding z-score [1]	PBM binding z-score [2]	PBM binding z-score [3]	PBM binding z-score [4]	PBM binding z-score [5]	PBM binding z-score [6]	PBM binding z-score [7]	PBM binding z-score [8]	PBM binding z-score [9]	PBM binding z-score [10]	PBM binding z-score [11]	PBM binding z-score [12]	PBM binding z-score [13]	PBM binding z-score [14]	PBM binding z-score [15]	PBM binding z-score [16]	PBM binding z-score [17]	PBM binding z-score [18]	PBM binding z-score [19]	PBM binding z-score [20]
TCGAGTAGATTAGGGGCATTCAGAATGGCGTCGA	-0.41	-0.292	-0.833	0.457	-0.772	0.269	-0.0813	0.334	0.917	0.699	0.671	-0.44	-1.09	-1.25	-0.958	0.158	-0.306	-0.0495	-1.16	0.182
CGAACTAGGTCAGAACAGGACAGTGACGGATGAT	1.23	0.594	-0.065	0.276	-0.492	2.87	5.01	4.26	1.69	3.39	7.03	7.13	1.03	0.514	0.929	0.794	0.206	0.633	0.383	2.99
CATACAGGATCAGCTAGGCCAGAGTAGGGACGGC	-0.21	-0.464	0.0266	-0.7	-0.0365	-0.466	0.558	-0.422	-0.274	-0.505	-0.103	-0.208	0.289	0.351	0.422	-0.609	-0.0917	-0.441	0.241	-0.093
AGTCAAATTTCAGGACGAGGTAACGTAAAGCACG	0.0503	-0.145	0.0565	0.0191	-0.153	-0.229	0.688	-0.178	-0.0529	-0.261	-0.406	0.239	0.677	0.285	0.523	-0.111	0.169	0.428	0.17	0.269
TATACAGGGGCAAAGGCCAGAGTACGAATGTCGA	0.799	1.07	0.0951	1.34	1.92	2.84	4.54	5.09	3.45	4.92	0.641	2.72	1.72	2.01	1.16	0.577	0.087	0.592	0.364	2.1
TGAATGAGGTTATAGGATCAGGGAACGTTGCAAA	1.98	1.6	-0.459	1.39	-0.108	3.28	2.06	2.51	1.15	2.08	1.16	2.21	0.833	-0.0124	0.65	1.05	0.148	1.82	0.469	1.48
CGAACTAGGTCAGAACAGGACGGTGAAGGATGAT	0.947	0.319	-0.295	-0.0399	-0.471	2.64	4.74	4.11	2.15	3.38	7.03	7.23	1.59	1.11	0.681	0.143	-0.288	0.525	0.0623	2.55
GCTAGCAGGCCATTTGTGTCACTCAATGACGGGC	-0.539	-0.568	-1.12	-1.03	-0.864	-0.398	0.274	-0.38	-0.669	-0.744	1.46	0.556	-0.775	-0.917	-0.822	-0.691	-0.552	-0.532	-0.827	0.161
CGTCCAAGGTCATAGGTGGTCAGTGAAGACAGAT	7.11	5.63	1.51	4	0.409	5.57	5.44	5.25	2.42	4.36	2.96	3.73	0.259	-0.648	2.54	4.5	1.58	5	1.26	4.89
TCGAGTAGGTTAGTCGGGGAATTCAGCCAACATA	-0.0396	-0.257	-0.394	-0.065	-0.946	0.287	-0.188	0.615	0.883	0.675	2.15	1.62	-0.453	-0.828	-0.2	-0.311	-0.47	-0.102	-0.0152	-0.105
CGAACTAGGTCAGAACAGGACAGTGCAGGATGAT	1.66	0.725	-0.124	0.147	-0.225	3.08	5.1	4.39	1.84	3.81	7.46	7.27	0.839	0.368	1.18	0.783	0.225	0.999	0.221	2.96
CCTACTGGGCCACGAAAGATCATTGATTCAGTGA	-0.333	-0.132	-0.275	-0.437	-0.666	0.946	1.67	1.31	0.112	0.519	5.69	5.25	0.632	-0.411	0.215	-0.421	-0.111	-0.0697	-0.401	0.211
GTACCAAGGTGAATAGGCCGTTGATGAGTAGGCG	0.0834	0.126	-0.456	-0.22	-0.582	1.08	0.806	0.724	-0.00292	0.38	1.64	2.14	-0.316	-0.431	0.326	0.0653	-0.287	0.238	0.218	1.36
TCGAGTAGGTTAGGGGCATCCAGAATGGCGTCGA	0.419	0.286	-0.391	0.913	-0.812	1.38	0.651	2.05	1.32	1.8	1.78	1.45	-0.511	-0.719	0.537	0.349	-0.0589	0.496	-0.597	1.18
TCTGCTAGGTCAACGATGGTCACCTAATCTGCTA	3.57	2.97	0.264	2.05	-0.183	3.49	2.96	3.36	1.98	2.76	4.12	4.82	0.776	0.398	0.811	2.12	-0.994	2.8	-0.586	4.2
